# According to PubChem BioAssay AID504915 (The Scripps Research Institute Molecular Screening Center, 2011):
# The list shows a part of the results. Unmarked numbers belong to inactive results. Rule as the data show it: active = activation above about 17%; inactive = the rest.
# Target: 5-hydroxytryptamine receptor 5A (Homo sapiens) (UniProt P47898)
# Test: HTR5A agonists, retest of hits, confirmation, cell-based, luminescence (AID 504915);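 also: 0% = cells with vehicle only and 100% = full reference agonist response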
# Conditions: HTR5A agonist cell assay, at 9.3 µM, stronger effect = higher value
# Sequence of 5-hydroxytryptamine receptor 5A (Homo sapiens) (P47898 whole entry, looked up): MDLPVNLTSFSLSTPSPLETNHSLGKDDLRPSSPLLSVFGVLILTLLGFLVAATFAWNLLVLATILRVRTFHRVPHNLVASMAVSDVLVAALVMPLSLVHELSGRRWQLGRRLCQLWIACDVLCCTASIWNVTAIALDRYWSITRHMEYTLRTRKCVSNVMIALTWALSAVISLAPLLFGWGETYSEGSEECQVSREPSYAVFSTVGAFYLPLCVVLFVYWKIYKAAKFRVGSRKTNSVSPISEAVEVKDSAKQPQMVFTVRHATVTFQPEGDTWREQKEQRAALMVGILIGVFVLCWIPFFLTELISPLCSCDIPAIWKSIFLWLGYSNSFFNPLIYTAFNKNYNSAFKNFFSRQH
compound,measurement,value
CCCCCCCCCCCCn1ccc(=N)cc1,activation,0.13%
